Measurements published in PubChem BioAssay AID1159580 (chemical genetic matrix, 2015).
In all, about 5,500 compounds went through this assay and about 2,000 (36%) were called active. Another 18% or so got no clear call; they are omitted. Cut-off read from the data, not from the text of the source: active = normalized growth mostly below about 0.91 (no sharp cut-off); inconclusive = no clear call, values can overlap the other calls; inactive = mostly above about 0.92. The list shows a part of the results.

Test: chemical genetic growth profiling, strain panel (AID 1159580);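 note: tested at 20 µM; growth read once vehicle control cultures reached saturation at 30 °C; 1 = growth at the plate median or of vehicle wells; lower values mean less growth of the strain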
Details: growth OD

Measured: normalized growth

CC(=O)N[C@@H](Cc1c[nH]c2ccccc12)C(=O)O
inactive: S. cerevisiae deletion strains, locus YJR075W, strain HOC1, active compounds read low 1 | S. cerevisiae deletion strains, locus YKL009W, strain mrt4, active compounds read low 0.981 | S. cerevisiae deletion strains, locus YKL068W, active compounds read low 1.01 | S. cerevisiae deletion strains, locus YKL085W, strain MDH1 (second series), active compounds read low 1.01 | S. cerevisiae deletion strains, locus YKL085W, strain MDH1, active compounds read low 1.01 | S. cerevisiae deletion strains, locus YKL160W, strain elf1, active compounds read low 0.962 | S. cerevisiae deletion strains, locus YKL190W, strain CNB1, active compounds read low 1 | S. cerevisiae deletion strains, locus YKR001C, strain vps1, active compounds read low 1.02 | S. cerevisiae deletion strains, locus YKR026C, strain gcn3, active compounds read low 0.987 | S. cerevisiae deletion strains, locus YKR091W, strain srl3, active compounds read low 0.977 | S. cerevisiae deletion strains, locus YLL001W, strain dnm1, active compounds read low 0.983 | S. cerevisiae deletion strains, locus YLL026W, active compounds read low 0.99 | S. cerevisiae deletion strains, locus YLL041C, strain sdh2, active compounds read low 1 | S. cerevisiae deletion strains, locus YLR027C, strain aat2, active compounds read low 0.994 | S. cerevisiae deletion strains, locus YLR039C, strain RIC1, active compounds read low 1.02 | S. cerevisiae deletion strains, locus YLR058C, strain SHM2, active compounds read low 1.01 | S. cerevisiae deletion strains, locus YLR102C, strain apc9, active compounds read low 1.02 | S. cerevisiae deletion strains, locus YLR113W, strain HOG1, active compounds read low 1 | S. cerevisiae deletion strains, locus YLR221C, strain rsa3, active compounds read low 1.01 | S. cerevisiae deletion strains, locus YLR258W, strain gsy2, active compounds read low 0.967 | S. cerevisiae deletion strains, locus YLR262C, strain YPT6 (second series), active compounds read low 1.02 | S. cerevisiae deletion strains, locus YLR262C, strain YPT6, active compounds read low 1.02 | S. cerevisiae deletion strains, locus YLR268W, strain sec22, active compounds read low 1.04 | S. cerevisiae deletion strains, locus YLR320W, strain mms22, active compounds read low 1.02 | S. cerevisiae deletion strains, locus YLR330W, strain CHS5, active compounds read low 1.01 | S. cerevisiae deletion strains, locus YLR342W, strain FKS1 (second series), active compounds read low 1.04 | S. cerevisiae deletion strains, locus YLR342W, strain FKS1, active compounds read low 0.981 | S. cerevisiae deletion strains, locus YLR357W, strain rsc2, active compounds read low 0.983 | S. cerevisiae deletion strains, locus YLR370C, strain arc18, active compounds read low 0.995 | S. cerevisiae deletion strains, locus YLR371W, strain rom2, active compounds read low 1.03 | S. cerevisiae deletion strains, locus YLR384C, strain iki3, active compounds read low 0.984 | S. cerevisiae deletion strains, locus YLR418C, strain cdc73, active compounds read low 1.07 | S. cerevisiae deletion strains, locus YML016C, strain PPZ1, active compounds read low 1.01 | S. cerevisiae deletion strains, locus YML032C, strain rad52, active compounds read low 1.02 | S. cerevisiae deletion strains, locus YML120C, strain ndi1, active compounds read low 0.989 | S. cerevisiae deletion strains, locus YML124C, strain tub3, active compounds read low 1.02 | S. cerevisiae deletion strains, locus YMR058W, strain fet3, active compounds read low 0.988 | S. cerevisiae deletion strains, locus YMR078C, strain ctf18, active compounds read low 1.02 | S. cerevisiae deletion strains, locus YMR125W, strain sto1, active compounds read low 0.973 | S. cerevisiae deletion strains, locus YMR129W, active compounds read low 0.976 | S. cerevisiae deletion strains, locus YMR205C, strain PFK2, active compounds read low 0.985 | S. cerevisiae deletion strains, locus YMR223W, strain ubp8, active compounds read low 1.02 | S. cerevisiae deletion strains, locus YMR231W, strain pep5, active compounds read low 0.978 | S. cerevisiae deletion strains, locus YMR263W, strain SAP30, active compounds read low 0.998 | S. cerevisiae deletion strains, locus YMR307W, strain GAS1, active compounds read low 0.959 | S. cerevisiae deletion strains, locus YNL067W, strain RPL9B, active compounds read low 1.01 | S. cerevisiae deletion strains, locus YNL071W, strain lat1, active compounds read low 0.99 | S. cerevisiae deletion strains, locus YNL128W, strain TEP1, active compounds read low 1.01 | S. cerevisiae deletion strains, locus YNL153C, strain GIM3, active compounds read low 1.01 | S. cerevisiae deletion strains, locus YNL183C, strain NPR1, active compounds read low 0.886 | S. cerevisiae deletion strains, locus YNL209W, strain ssb2, active compounds read low 0.989 | S. cerevisiae deletion strains, locus YNL233W, strain BNI4, active compounds read low 1.01 | S. cerevisiae deletion strains, locus YNL248C, strain rpa49, active compounds read low 0.98 | S. cerevisiae deletion strains, locus YNL250W, strain rad50, active compounds read low 1 | S. cerevisiae deletion strains, locus YNL271C, strain bni1, active compounds read low 1.03 | S. cerevisiae deletion strains, locus YNL298W, strain CLA4, active compounds read low 1.02 | S. cerevisiae deletion strains, locus YNL307C, strain MCK1, active compounds read low 1.03 | S. cerevisiae deletion strains, locus YNL322C, strain KRE1 (second series), active compounds read low 0.995 | S. cerevisiae deletion strains, locus YNL322C, strain KRE1, active compounds read low 1 | S. cerevisiae deletion strains, locus YNR049C, strain mso1, active compounds read low 0.959 | S. cerevisiae deletion strains, locus YNR052C, strain pop2, active compounds read low 1.01 | S. cerevisiae deletion strains, locus YOL006C, strain TOP1, active compounds read low 1.09 | S. cerevisiae deletion strains, locus YOL012C, strain htz1 0.924 | S. cerevisiae deletion strains, locus YOL147C, strain pex11, active compounds read low 1.02 | S. cerevisiae deletion strains, locus YOR001W, strain rrp6, active compounds read low 1.01 | S. cerevisiae deletion strains, locus YOR061W, strain CKA2, active compounds read low 1.01 | S. cerevisiae deletion strains, locus YOR069W, strain VPS5, active compounds read low 1 | S. cerevisiae deletion strains, locus YOR070C, strain gyp1, active compounds read low 0.996 | S. cerevisiae deletion strains, locus YOR080W, strain dia2, active compounds read low 0.986 | S. cerevisiae deletion strains, locus YOR083W, strain WHI5, active compounds read low 0.97 | S. cerevisiae deletion strains, locus YOR106W, strain vam3, active compounds read low 0.964 | S. cerevisiae deletion strains, locus YOR136W, strain idh2, active compounds read low 1.01 | S. cerevisiae deletion strains, locus YOR144C, strain elg1, active compounds read low 1.02 | S. cerevisiae deletion strains, locus YOR184W, strain ser1, active compounds read low 1.02 | S. cerevisiae deletion strains, locus YOR231W, strain MKK1, active compounds read low 0.994 | S. cerevisiae deletion strains, locus YOR265W, strain rbl2, active compounds read low 1.01 | S. cerevisiae deletion strains, locus YOR270C, strain vph1, active compounds read low 1.01 | S. cerevisiae deletion strains, locus YOR290C, strain snf2, active compounds read low 0.974 | S. cerevisiae deletion strains, locus YOR316C, strain cot1, active compounds read low 1.02 | S. cerevisiae deletion strains, locus YPL051W, strain arl3, active compounds read low 0.989 | S. cerevisiae deletion strains, locus YPL055C, strain LGE1, active compounds read low 1.01 | S. cerevisiae deletion strains, locus YPL078C, strain atp4, active compounds read low 0.978 | S. cerevisiae deletion strains, locus YPL106C, strain sse1, active compounds read low 0.949 | S. cerevisiae deletion strains, locus YPL240C, strain hsp82, active compounds read low 1 | S. cerevisiae deletion strains, locus YPL241C, strain CIN2, active compounds read low 1 | S. cerevisiae deletion strains, locus YPL256C, strain CLN2, active compounds read low 0.99 | S. cerevisiae deletion strains, locus YPR119W, strain clb2, active compounds read low 1.02 | S. cerevisiae deletion strains, locus YPR141C, strain kar3, active compounds read low 1.02 | S. cerevisiae deletion strains, locus YPR163C, strain tif3, active compounds read low 1.04 | S. cerevisiae deletion strains, locus YPR167C, strain met16, active compounds read low 1.01 | S. cerevisiae deletion strains, strain wtn01, active compounds read low 1.01 | S. cerevisiae strains, strain wild type, active compounds read low 1
